Some test systems named below: NCI-H23 lung; NCI-H226 lung; NCI-H322M lung; HOP-62 NSCLC; NCI-H460 lung; HOP-92 NSCLC; NCI-H522 lung; A549/ATCC NSCLC; 786-0 renal; COLO 205 colon; DU-145 prostate; K-562 leukemia; MALME-3M melanoma; MDA-MB-231 breast; RXF 393 renal; SF-268 CNS; SF-295 CNS; SF-539 CNS; UACC-257 melanoma; M14 melanoma.
Common to all, as to experiment: NCI-60 one-dose screen, 48 h (100 = growth as untreated, 0 = no growth, -100 = all killed)
What all share (conditions): 10 µM unless noted

About 83,000 compounds went through this panel and 20% of them were active in at least one assay; those are over-represented in the sample as a whole.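 Values shown are percent growth following 48 h exposure of cells in 96-well plates to a single concentration of compound; below 10 was considered active.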 Values without a mark were called inactive. The source made the active and inactive calls.

Turning to `COc1ccc(/C=C2\c3cc(OC)c(OC)c(OC)c3CC[C@@H]2O)cc1F`, the growth in the test with NCI-H23 lung is 37.3%; in the test with NCI-H226 lung it was 58.1%; in the test on NCI-H322M lung, 66.3%; in the test with HOP-62 NSCLC it was 32.6%; in the test on NCI-H460 lung, 13.8%; in the test with HOP-92 NSCLC, 38.2%. For the same molecule, the growth with NCI-H522 lung was -32.5% (active); in the test with A549/ATCC NSCLC, 16.7%; with 786-0 renal, 34.7%; with COLO 205 colon, 2.26% (active); in the test with DU-145 prostate it was 19.5%; with K-562 leukemia, 13.4%. In addition, the growth with MALME-3M melanoma was 70.2%; in the test with MDA-MB-231 breast, 28.8%; with RXF 393 renal, 8.31% (active); with SF-268 CNS, 53.9%; in the test with SF-295 CNS, 17%; with SF-539 CNS it was 1.44% (active). Moreover, the growth is 39% with UACC-257 melanoma and 5.42% (active) in the test with M14 melanoma.

With `c1cc(OCCN2CCCCCC2)ccc1CNc1ccc2nc(CCC3CCCCC3)[nH]c2c1`, the growth in the test on NCI-H23 lung is 82.6%; with NCI-H226 lung it was 60.8%; in the test on NCI-H322M lung it was 81.7%; in the test with HOP-62 NSCLC, 60.5%; with NCI-H460 lung, 68.3%; in the test on HOP-92 NSCLC, 23.3%. Moreover, the growth in the test with NCI-H522 lung is 68.5%; with A549/ATCC NSCLC, 70.8%; with 786-0 renal, 54.2%; with COLO 205 colon, -48% (active); in the test on DU-145 prostate it was 69.8%; in the test on K-562 leukemia, 3.02% (active). Further, the growth is -72.6% (active) in the test on MALME-3M melanoma; 25.5% in the test on MDA-MB-231 breast; 56.2% in the test with RXF 393 renal; 69.9% with SF-268 CNS; 79.1% in the test with SF-295 CNS; 72.8% in the test with SF-539 CNS. Moreover, the growth in the test with UACC-257 melanoma was 31.8%; with M14 melanoma, -69.9% (active).

Consider `COc1ccc2cc(-c3nc4ccc(C)cn4c3NCc3ccco3)c(=O)[nH]c2c1`, for which the growth in the test on NCI-H23 lung is 70.2%; with NCI-H226 lung, 76.4%; in the test with NCI-H322M lung, 74.1%; with HOP-62 NSCLC, 90.7%; in the test with NCI-H460 lung it was 88.9%; in the test with HOP-92 NSCLC, 20.6%. Moreover, the growth in the test on NCI-H522 lung was 87.3%; in the test on A549/ATCC NSCLC, 85.2%; in the test with 786-0 renal, 67.9%; in the test with COLO 205 colon, 76%; with DU-145 prostate it was 71.7%; in the test on K-562 leukemia, 74.3%. In addition, the growth in the test with MALME-3M melanoma was 75.4%; with MDA-MB-231 breast it was 49.6%; in the test with RXF 393 renal, 73.4%; in the test with SF-268 CNS it was 71.6%; in the test on SF-295 CNS it was 74.8%; in the test on SF-539 CNS, 65.5%. Besides, the growth with UACC-257 melanoma is 103%; in the test on M14 melanoma it was 86.8%.

Turning to `O=c1oc2c(cc1-c1ccccc1)c(=O)[nH]c1ccccc12`, the growth was 95.8% with NCI-H23 lung; 102% with NCI-H226 lung; 104% with NCI-H322M lung; 106% in the test on HOP-62 NSCLC; 105% in the test on NCI-H460 lung; 103% with HOP-92 NSCLC. Further, the growth was 94.2% in the test on NCI-H522 lung; 97.7% with A549/ATCC NSCLC; 85.9% with 786-0 renal; 107% in the test with COLO 205 colon; 105% in the test on DU-145 prostate; 89.2% with K-562 leukemia. The growth was 95.7% with MALME-3M melanoma; 96.8% with MDA-MB-231 breast; 102% in the test on RXF 393 renal; 100% with SF-268 CNS; 94.6% in the test with SF-295 CNS; 106% with SF-539 CNS. In addition, the growth in the test with UACC-257 melanoma is 100%; with M14 melanoma, 99.7%.

Consider `C=C(C)[C@@H]1CC[C@]2(COC3CCCCO3)CC[C@]3(C)[C@H](CC[C@@H]4[C@@]5(C)C=C(C=O)C(=O)C(C)(C)[C@@H]5CC[C@]43C)[C@@H]12` (stereo not given in full), for which the growth is -58.9% (active) in the test on NCI-H23 lung; 1.68% (active) with NCI-H226 lung; 8.97% (active) in the test on NCI-H322M lung; -68% (active) in the test with HOP-62 NSCLC; -47.2% (active) in the test on NCI-H460 lung; -91.6% (active) with HOP-92 NSCLC. The growth in the test on NCI-H522 lung is -75% (active); in the test with A549/ATCC NSCLC, -63.5% (active); in the test on 786-0 renal it was -86.2% (active); in the test on COLO 205 colon, -32% (active); with DU-145 prostate, -94.3% (active); in the test on K-562 leukemia, -24.9% (active). For the same molecule, the growth in the test with MALME-3M melanoma was -75.4% (active); with MDA-MB-231 breast it was -37.7% (active); in the test on RXF 393 renal, -85.7% (active); with SF-268 CNS it was -67.1% (active); with SF-295 CNS it was -95.5% (active); in the test with SF-539 CNS, -74.3% (active). The growth with UACC-257 melanoma is -28.5% (active); in the test on M14 melanoma, -62.9% (active).

For `NS(=O)(=O)c1ccc(C(=O)NN2C(=O)c3ccccc3C2=O)cc1`, the growth in the test on NCI-H23 lung is 105%; in the test on NCI-H226 lung, 111%; in the test with NCI-H322M lung, 110%; in the test on HOP-62 NSCLC it was 108%; with NCI-H460 lung, 112%; in the test with HOP-92 NSCLC, 107%. Besides, the growth in the test with NCI-H522 lung was 99.5%; in the test on A549/ATCC NSCLC, 110%; in the test with 786-0 renal, 105%; with COLO 205 colon it was 108%; in the test with DU-145 prostate it was 105%; with K-562 leukemia it was 101%. The growth with MALME-3M melanoma was 109%; in the test on MDA-MB-231 breast, 109%; with RXF 393 renal it was 120%; with SF-268 CNS, 92.8%; in the test on SF-295 CNS, 98.7%; in the test on SF-539 CNS, 113%. Besides, the growth in the test on UACC-257 melanoma is 110%; with M14 melanoma it was 104%.

Turning to `CCOC(=O)C/C(=N\Nc1cc(=O)[nH]c2ccc(OC)cc12)C(=O)OCC`, the growth in the test on NCI-H23 lung is 99.4%; in the test on NCI-H226 lung, 97.6%; with NCI-H322M lung it was 94.9%; in the test with HOP-62 NSCLC it was 105%; in the test with NCI-H460 lung, 100%; in the test on HOP-92 NSCLC, 87.2%. Moreover, the growth in the test on NCI-H522 lung was 109%; with A549/ATCC NSCLC it was 105%; in the test on 786-0 renal, 107%; with COLO 205 colon it was 114%; in the test with DU-145 prostate, 99.6%; in the test on K-562 leukemia, 89.3%. Moreover, the growth in the test on MALME-3M melanoma is 104%; in the test on MDA-MB-231 breast it was 98.4%; with RXF 393 renal, 96.4%; with SF-268 CNS it was 98%; in the test with SF-295 CNS, 101%; in the test on SF-539 CNS, 90.9%. In addition, the growth was 108% in the test with UACC-257 melanoma and 102% with M14 melanoma.

As for `CC1(C)CC[C@]23CC[C@]4(C)[C@H](CC[C@@H]5[C@@]6(C)C/C(=C/O)C(=O)C(C)(C)[C@@H]6CC[C@]54C)[C@H]2[C@H]1OC3`, the growth in the test on NCI-H23 lung is 99.1%; in the test on NCI-H226 lung, 105%; with NCI-H322M lung, 105%; with HOP-62 NSCLC it was 102%; in the test on NCI-H460 lung, 107%; with HOP-92 NSCLC it was 105%. Further, the growth in the test with NCI-H522 lung was 90.6%; with A549/ATCC NSCLC, 106%; with 786-0 renal, 106%; with COLO 205 colon, 111%; in the test with DU-145 prostate, 115%; with K-562 leukemia, 105%. For the same molecule, the growth is 104% in the test with MALME-3M melanoma; 97.6% with MDA-MB-231 breast; 121% with RXF 393 renal; 108% with SF-268 CNS; 103% with SF-295 CNS; 101% with SF-539 CNS. Besides, the growth was 101% in the test with UACC-257 melanoma and 103% with M14 melanoma.

Source of the values: PubChem BioAssay (NCI).
